Compounds with a hit are over-represented: about 2.1% of the library has one in this group of screens.
Mito fusion act – blocks mitochondrial division or promotes mitochondrial fusion; S. cerevisiae fusion-defective mutant growth rescue, CellTiterGlo 48 h; Potency, µM (titrated, usually from 46.1 µM), for the others: top-dose growth rescue (activation), most hits filed as activators; 320,000 compounds, 0.23% hits; AID 485298; note: % of control where 0% means no effect; nearly all actives have a fitted effect of over 45% in size
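Read-out: ATP-based luminescence (CellTiterGlo, 10 min ambient) reporting growth of fusion-defective ts yeast after 48 hours at 37C on glycerol/ethanol YPEG medium in the presence of compound.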
GRP78 ERSR act – inducers of ER stress response in human glioma cells | U87-MG GRP78 promoter luciferase reporter, 16 h | Potency, µM, for inactives: at the top dose activation, actives largely listed as activators | 420,000 compounds, 0.02% hits; note: series mostly up to about 76 µM; % of control where 0% means no effect; nearly all actives have a fitted effect of over 35% in size
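Stably transfected U87-MG human glioma cells carrying a GRP78-based luminescent sensor were seeded at 1000 cells/well, pin-dosed with compounds and incubated 16 h. Luciferase reagent was then added, and end-point luminescence was read after 10 min at room temperature.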
A-T KAP1 phos – potential ataxia-telangiectasia treatment; F2112 A-T fibroblasts, KAP-1 phosphorylation AlphaLISA; neocarzinostatin DNA damage 30 min before lysis; AID 485349; 320,000 compounds, 0.19% hits; Potency, µM (series often up to 57.5 µM), for the others: at the top dose activation, most hits filed as activators; note: % of control where 0% means no effect; nearly all actives have a fitted effect of over 45% in size
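hTERT-immortalized A-T patient fibroblasts (F2112), 500 cells/well in OPTI-MEM, 1% FBS, got compounds for 60 min, then NCS for 30 min at 37C. Lysates were then assayed for phospho-KAP-1 by AlphaLISA (anti-pKAP1 donor, anti-KAP1 acceptor beads), 6 hr at 25C.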
aSyn rescue – alpha-synuclein toxicity inhibition in yeast. Yeast expressing alpha-synuclein, growth rescue, BacTiter-Glo, 24 h. Potency, µM (doses to about 46.1 µM), for the others: at the top dose growth rescue (activation), most hits filed as activators. 370,000 compounds, 0.14% hits; note: % of control where 0% means no effect; nearly all actives have a fitted effect of over 65% in size
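Screening used galactose-induced yeast with toxic alpha-synuclein levels, exposed to compound for 24 hr at 30 deg C. Cell growth, read with BacTiter-Glo luminescence, gave the measured signal.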
TDP-43 yeast inh – inhibitors of TDP-43 toxicity in yeast | TDP-43 expressing yeast growth rescue, BacTiter-Glo, 24 h | Potency, µM (series often up to 46.1 µM), for the others: at the highest dose growth rescue (activation), usual class: activators | 410,000 compounds, 1.8% hits; note: % of control where 0% means no effect; nearly all actives have a fitted effect of over 50% in size
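Cell-based yeast growth screen: TDP-43 expression induced in galactose, inoculum OD600=0.02 after raffinose pregrowth to mid-log. Read-out BacTiter-Glo luminescence at 24 hr, 30 deg C; inhibition of toxicity seen as signal increase.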
Abeta rescue – restores growth of yeast expressing A-beta42 peptide; 410,000 compounds, 0.063% hits; AID 1347071; yeast expressing A-beta42, growth rescue, OD600, 48 h; response scale: 0% DMSO, 100% iron-clioquinol control; Potency, µM (series often up to 46.1 µM), actives largely listed as activators; note: nearly all actives have a fitted effect of over 55% in size
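Yeast growth medium received pinned compounds, then yeast cells expressing toxic A-beta were added; plates incubated at 30 C for 48 hr. Growth read as absorbance at 600 nm, normalized to DMSO and equimolar FeCl3 plus clioquinol controls.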
Starred values were filed as active, the others as inactive; i = inactive; u = inconclusive; x = not tested or not shown; ! = not active in a repeat; [ ] = another dose, or the depositor's remark. Calls come from the whole dose curve; as a rule, active = well fitted curve in the direction sought with a large enough effect; inconclusive = small, poorly fitted or top-dose-only effect, or another doubt; inactive = no such curve, though single readings can be large; an effect the other way counts as inactive or inconclusive. Potency is the fitted concentration of half-maximal effect.

SMILES	Mito fusion act	GRP78 ERSR act	A-T KAP1 phos	aSyn rescue	TDP-43 yeast inh	Abeta rescue
COc1cc(/C=C/C(=O)c2ccc(C)c([N+](=O)[O-])c2)cc(OC)c1O	-6.0%	0.5%	3.2%	-9.2%	1.8%	i
O=CNc1cc(-c2ccccc2)cn2c(-c3ccc(F)c(Cl)c3)cnc12	x	2.7%	x	-13.1%	u	i
CCCn1c(SCc2nc(-c3ccc(OC)c(OC)c3)no2)nnc1-c1ccccc1	x	1.6%	x	x	u	i
Cc1cnc(SCc2ccccn2)nc1C1CCCN(C(=O)c2ccc3[nH]c(C)c(C)c3c2)C1 (configuration not stated)	x	-0.1%	x	x	x	x
c1ccc(Cn2c(-c3cncs3)nc3ccccc32)cc1	0.1%	10.2%	2.6%	-10.8%	7.94µM*	i
CCOC(=O)c1cccc2c1-c1ccccc1/C2=N/O	14.7%	-1.8%	4.7%	-13.3%	14.1µM*	i
CCC(C)(C)NC(=O)CN(CC1CCCO1)C(=O)CNS(=O)(=O)c1ccccc1 (configuration not stated)	3.6%	-1.9%	20.7%	1.0%	23.6%	i
CC(O)[C@H]1CNC(=O)C(=O)N1CC1(c2ccccc2)CC1 (some centres not stated)	2.8%	-3.2%	8.91µM*	-3.4%	11.8%	i
CCCCn1cnc2c(SCc3ccccc3F)nc(N)nc21	x	1.3%	x	7.0%	17.8µM*	i
Cc1ncc2c(c1CNS(=O)(=O)c1cccs1)CCN(C(=O)/C=C/c1ccc(F)cc1F)C2	x	-4.2%	x	x	x	x
COc1ccc(S(=O)(=O)NCCSCc2ccccc2C)cc1Br	5.9%	-1.6%	3.8%	u	15.8µM*	i
CC1(C(=O)NS(=O)(=O)c2ccc(Br)cc2)CCN1C(=O)C1(c2ccccc2)CC1 (configuration not stated)	x	-0.7%	x	5.9%	u	i
CC(NC(=O)C1CCOCC1)c1nnc2n1CCN(Cc1ccc3cccnc3c1)CC2 (configuration not stated)	x	-3.3%	x	x	x	x
CCc1ccc(S(=O)(=O)NCCc2csc3nc(-c4ccccc4)nn23)s1	x	-4.0%	x	x	22.4µM*	i
COc1ccc(CN2CSC(=S)N(Cc3ccc(OC)cc3)C2)cc1	-7.9%	-3.3%	-0.7%	-5.0%	31.6µM*	i
COc1ccc(CN2CCOc3ccc(C(O)c4cccnc4)cc3C2)cc1 (configuration not stated)	x	-0.7%	x	x	x	x
O=CNc1cc(-c2cccc(F)c2)cn2c(-c3ccc(F)c(Cl)c3)cnc12	x	-2.2%	x	-5.8%	15.8µM*	i
O=C(N/N=C\c1cc(Br)cs1)C1COc2ccccc2O1 (configuration not stated)	8.9%	-3.1%	x	14.0%	35.5µM*	u
OCCC1CN(Cc2nc(-c3ccccc3)cs2)CCN1Cc1ccc(F)cc1 (configuration not stated)	11.2µM*	-2.2%	7.9%	1.1%	6.0%[9.22 µM]	i
O=C(NCC1(N2CCOCC2)CCCCC1)c1cnn(-c2nccc(-c3cccs3)n2)c1C1CC1	x	2.3%	x	x	x	x
CCCCCC(=O)NNC(=S)NC(=O)c1cccc([N+](=O)[O-])c1	6.0%	-4.6%	-13.4%	15.8µM*	u	u
Cc1sc2ccccc2[n+]1CC(=O)c1ccccc1	7.8%	3.2%	-6.0%	7.5%	11.2µM*	i
c1ccc(Sc2ncnc3ccccc23)cc1	-20.4%	-1.9%	23.9%	8.9%	12.6µM*	i
COc1cc(C(O)c2nc(-c3cccc(C#N)c3)cs2)ccc1F (configuration not stated)	x	-4.4%	x	u	10µM*	i
Cc1ccccc1-c1nc(-c2cccnc2)no1	1.4%	7.4%	3.5%	-0.1%	14.1µM*	i
SMILES	Mito fusion act	GRP78 ERSR act	A-T KAP1 phos	aSyn rescue	TDP-43 yeast inh	Abeta rescue
CC(C#N)Sc1ncnc2sc3c(c12)CCC3 (configuration not stated)	1.5%	-1.0%	x	1.1%	18.3%	i
COC(=O)c1ccccc1NC(=O)CCC(=O)N1CCSc2ccccc21	-29.8%	-5.2%	1.8%	2.6%	0.0%	i
O=C(O)c1cc([N+](=O)[O-])ccc1NCCCc1ccccc1	8.2µM*	28.2µM*!	x	-17.7%	27.5%	i
COc1cc(OC)c(C#N)c(S(=O)(=O)Cc2ccccc2)c1	2.6%	-3.5%	-3.6%	0.2%	-7.2%	i
O=C(CSC1=NNC(c2ccccn2)S1)Nc1ccccc1 (configuration not stated)	-2.9%	-4.6%	-4.6%	20.6%	12.6µM*	u
CSc1nnc(Nc2ccccc2C)s1	-5.6%	-0.7%	0.7%	3.2%	11.2µM*	i
COC(=O)[C@]12CCCCC=C1N(Cc1ccc(Cl)cc1Cl)C(=O)[C@H](CC(=O)N1CCOCC1)C2	x	x	x	29.3%	17.8µM*	i
N/C(Cc1ccc(Cl)cc1Cl)=N\OC(=O)Cc1ccccc1	-7.1%	0.5%	7.8%	-68.7%	u	i
CC(Sc1cnc2ccccc2n1)C(=O)O (configuration not stated)	1.1%	-2.7%	3.9%	-1.7%	-4.4%	i
O=C(c1ccco1)N1N=C(c2ccccc2O)CC1c1cccs1 (configuration not stated)	x	0.7%	x	15.4%	35.5µM*	i
c1ccc(-c2ncnc3ccccc23)cc1	x	-2.3%	x	-2.9%	12.6µM*	i
N/C(Cc1ccc([N+](=O)[O-])cc1)=N\OC(=O)c1ccccc1F	-1.1%	-6.2%	4.0%	1.4%	11.2µM*	i
Cc1ccn2c(=O)cc(COc3ccc(NC(=O)COc4ccc(Cl)cc4)cc3)nc2c1	x	-0.6%	x	x	14.8%	i
O=C(Oc1cc2oc(=O)cc(-c3ccccc3)c2cc1Cl)C1CCCCC1	-2.2%	-2.3%	-2.8%	4.4%	3.55µM*	i[9.22 µM]
CCn1ccc2cc(S(=O)(=O)N3CCC(C(=O)NCCOC)CC3)ccc21	x	-2.9%	x	x	u	i
Cn1cc(S(=O)(=O)CC(=O)Nc2ccc3c(c2)OCO3)c2ccccc21	-2.2%	-6.5%	-0.2%	0.5%	-20.6%	i
Cc1c(C(=O)NCC(C)(C)CN(C)C)cnn1-c1nccc(-c2ccccc2F)n1	x	0.2%	x	x	x	x
O=c1c(-c2ccc(Cl)cc2)nc2cnc(N3CCNCC3)nc2n1Cc1cccs1	x	-4.0%	x	x	x	x
CSc1ccc(Cn2c(C)c(C(=O)NCc3ccc4c(c3)OCO4)sc2=O)cc1	x	0.8%	x	-7.1%	20µM*	u
CCN(CC)CCNC(=O)c1[nH]c2ccccc2c1Sc1ccc(Cl)cc1	x	-3.4%	x	x	8.1%	i
